PPC-1+TRAIL kill = compounds killing PPC-1 cancer cells with TRAIL present (potentiator screen, no TRAIL-free arm); PPC-1 cells + TRAIL, ATPLite viability luminescence; cell killing (% activity), % at 4 µM or 5 µM; hit rate 0.41% among 220,000;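 active means cell killing above 50% in the first pass at 4 µM, then a duplicate retest at 5 µM averaging 50% or more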;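 further: plate controls were cells with TRAIL plus DMSO for no effect and medium-only wells lacking cells for full effect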
SENP8 block-1 = inhibitors of human SENP8 protease; Q96LD8; recombinant SENP8, Nedd8 substrate fluorescence; inhibition, % at 20 µM; hit rate 0.64% among 360,000; in the data active means inhibition mostly above about 40%, no sharp cut-off; inactive means mostly below about 27%
Target sequence (Q96LD8 whole entry, looked up): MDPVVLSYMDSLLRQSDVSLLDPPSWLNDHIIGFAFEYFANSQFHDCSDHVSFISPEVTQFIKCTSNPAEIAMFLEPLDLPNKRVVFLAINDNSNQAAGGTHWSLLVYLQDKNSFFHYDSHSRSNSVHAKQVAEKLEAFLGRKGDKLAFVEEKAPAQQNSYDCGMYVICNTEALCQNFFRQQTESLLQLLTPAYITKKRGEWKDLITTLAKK
SENP7 block = blocks the human protease SENP7; Q9BQF6; inhibition, % at 5 µM; recombinant SENP7, Z-RLRGG-aminoluciferin luminescence, 40 min; hit rate 1.5% among 330,000;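 active means inhibition above about 50% at the single test dose, limit read from the data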;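 further: plate controls were DMSO with enzyme for no effect and no enzyme buffer wells for full effect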
SENP8 block-2 = blocks the human protease SENP8; inhibition, % at 10 µM; purified SENP8, Z-RLRGG-aminoluciferin cleavage, luminescence; hit rate 1.2% among 330,000; AID 2540; in the data active means inhibition above about 50%
SENP6 block = inhibitors of human SENP6 protease. inhibition, % at 10 µM. hit rate 1.8% among 330,000. Q9GZR1. Recombinant SENP6 catalytic domain, aminoluciferin luminescence;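 active means inhibition above about 50% at the single tested dose, limit read from the data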;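 further: plate controls were DMSO wells with enzyme for no effect and DMSO wells lacking enzyme for full effect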
C8 TRAIL sens = caspase-8 TRAIL sensitization. NB7+C8 cells + TRAIL, ATPlite viability luminescence. inhibition (viability loss, TRAIL sensitization), % at 10 µM. hit rate 1% among 360,000;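 active means compounds causing at least 50% loss of cell viability in the single-dose screen, relative to plate controls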
SENP8 conf = confirmation of human SENP8 protease inhibitors; shares compounds with SENP7 block; Recombinant SENP8, Z-RLRGG-aminoluciferin luminescence, 60 min; inhibition, % at 12.5 µM; hit rate 40% among 6,200;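 active means mean inhibition across replicates above about 50%, limit read from the data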
SENP6 conf = human SENP6 inhibition, confirmed; inhibition, % at 12.5 µM; hit rate 58% among 6,200; recombinant SENP6, Z-RLRGG-aminoluciferin luminescence; shares compounds with SENP7 block
SENP7 conf = confirmation of human SENP7 protease inhibitors; shares compounds with SENP7 block; recombinant SENP7, Z-RLRGG-aminoluciferin luminescence, 40 min; inhibition, % at 12.5 µM; hit rate 69% among 6,200
Casp3 SENP sel = caspase-3 inhibition (SENP selectivity assay). AID 488918. purified caspase-3, Z-DEVD-aminoluciferin luminescence, 60 min. hit rate 60% among 6,200. inhibition, % at 12.5 µM. shares compounds with SENP7 block;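 active means mean inhibition above about 50%, limit read from the data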;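 further: plate controls were enzyme with DMSO for no effect and wells without caspase-3 for full effect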
Target sequence (P42574 28-227 limits assumed): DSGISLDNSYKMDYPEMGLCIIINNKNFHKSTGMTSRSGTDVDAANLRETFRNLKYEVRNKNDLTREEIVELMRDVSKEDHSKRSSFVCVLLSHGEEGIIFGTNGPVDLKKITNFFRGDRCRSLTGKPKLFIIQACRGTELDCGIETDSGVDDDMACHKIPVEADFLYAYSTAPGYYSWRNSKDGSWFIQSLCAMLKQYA
SENP luc ctr = luminescence interference (SENP counter-screen) | AID 488919 | hit rate 39% among 6,200 | shares compounds with SENP7 block | inhibition, % at 12.5 µM | Pre-incubated SENP8/Z-RLRGG-aminoluciferin, luciferase luminescence interference;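 active means mean inhibition above about 50% when retested at one dose, limit read from the data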;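 further: plate controls were DMSO wells with completed reaction for no effect and substrate without enzyme for full effect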
The depositor's hits bear a star; i = inactive; · = no result shown. Rows were chosen to be rich in hits. Some 3% of all compounds tested hit in one or more screens of this group.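 How the source made its calls, unless noted: active means mean inhibition above about 50% in the one-dose retest (limit read from the data); inactive means the rest.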

SMILES | PPC-1+TRAIL kill | SENP8 block-1 | SENP7 block | SENP8 block-2 | SENP6 block | C8 TRAIL sens | SENP8 conf | SENP6 conf | SENP7 conf | Casp3 SENP sel | SENP luc ctr
c1cc2[nH]snc2c2nc(C3CC3)nc12 | 9 | -100 | 28 | 29 | 55* | -3 | -4 | -1 | 3 | 35 | 17
O=C(Nc1ccc([N+](=O)[O-])cc1)c1ccc(S(=O)(=O)N2CCCC2)cc1 | · | 8 | -11 | -3 | 4 | -6 | · | · | · | · | ·
O=C(NC(=S)Nc1cccnc1Cl)c1ccc(Cl)cc1 | · | -5 | 46 | 46 | 67* | 5 | 25 | 23 | 46 | 48 | 53*
Nc1ncnc2c1ccn2[C@H]1CN(Cc2ccc(Cl)cc2)C[C@@H](CO)O1 | · | 4 | · | · | · | -3 | · | · | · | · | ·
c1ccc(-c2nc3ccccc3[nH]2)nc1 | 23 | -29 | 75* | 48 | 69* | 18 | 61* | 60* | 88* | 90* | 70*
Cc1cccc(/C(N)=N/OC(=O)c2cccnc2)c1 | 21 | 25 | 80* | 49 | 69* | 3 | 47 | 54* | 85* | 84* | 58*
COc1ccc(Cl)cc1NC(=O)Nc1ccccc1SC | 19 | 10 | 0 | 0 | -8 | -3 | · | · | · | · | ·
Cc1cc(C)cc(-c2nc(-c3ccncc3)no2)c1 | -9 | 5 | 61* | 66* | 74* | 18 | 31 | 27 | 21 | 50* | 16
Cc1cccc(-c2cccc(NC(=O)C3CCCN(C(=O)c4csc(C)n4)C3)c2)c1 (stereo not drawn) | · | 15 | 17 | -5 | -6 | 10 | · | · | · | · | ·
CSCCC(NC(=O)COc1ccccc1)C(=O)O (stereo not drawn) | 3 | 11 | -11 | -3 | -10 | -2 | · | · | · | · | ·
Cc1cccc(/C=N/NC(=O)c2cccc([N+](=O)[O-])c2)n1 | -3 | 15 | -11 | 2 | -2 | 4 | · | · | · | · | ·
O=C(O)/C=C\c1cc2c(cc1[N+](=O)[O-])OCO2 | 0 | -19 | -4 | -7 | -9 | 11 | · | · | · | · | ·
COc1ccc(C(=O)Nc2ccccc2C(=O)Nc2ccc(C(=O)O)cc2)cc1 | · | -2 | -7 | 0 | -7 | 47 | · | · | · | · | ·
Cc1cc(C)nc(Nc2nc(C(N)Cc3ccc(C(F)(F)F)cc3)cs2)n1 (stereo not drawn) | · | -9 | · | · | · | 39 | · | · | · | · | ·
CCN1C(=O)c2cccc3c(S(=O)(=O)Nc4ncccc4C)ccc1c23 | 28 | -300 | 64* | -5 | 5 | 21 | -24 | -15 | -13 | -11 | -6
O=C(C1CC(c2ccccc2O)=NO1)N1CCCCC1 (stereo not drawn) | 25 | 3 | 74* | -4 | -17 | -14 | -11 | -7 | -13 | 8 | 7
CCOC(=O)N1CCN(C(=O)C2CC(=O)N(c3ccc(C)cc3)C2)CC1 (stereo not drawn) | · | 7 | 2 | 3 | -3 | -10 | · | · | · | · | ·
COc1cc(OC)c(C(=O)O/N=C(\N)c2ccccn2)cc1OC | · | 11 | -6 | 1 | 4 | 2 | · | · | · | · | ·
CCCn1cnnc1CNC(=O)[C@H]1O[C@@H](n2cnc3c(N)ncnc32)[C@H](O)[C@@H]1O | · | 21 | · | · | · | -3 | · | · | · | · | ·
CN1CCN(C(=O)/C=C/c2ccc(Cl)c(Cl)c2)CC1 | · | 5 | 4 | -6 | -7 | -7 | · | · | · | · | ·
C=CCc1cccc(/C=N/NC(=O)CNc2cccc3ccccc23)c1O | 16 | -216 | 31 | 34 | 72* | 12 | 7 | 7 | 18 | 13 | 10

Source: PubChem (Sanford-Burnham Center for Chemical Genomics)
